Measurements published in PubChem BioAssay (NCI).
The panel holds about 83,000 compounds, 20% with a hit somewhere; the sample as a whole holds those more often.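 The test compound was applied at a single concentration to cells in 96-well plates for 48 hours, and percent growth was recorded.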 Calls of active or inactive are those of the source. The calls were made as follows: active = growth percent below 10; inactive = the rest.

Experiments:
Experiment in all cases: NCI-60 one-dose screen, 48 h (100 = growth as untreated, 0 = no growth, -100 = all killed)
SK-MEL-2 melanoma = settings: 10 µM unless noted
EKVX NSCLC = settings: 10 µM unless noted
SN12C renal = settings: 10 µM unless noted
UO-31 renal = settings: 10 µM unless noted
TK-10 renal = settings: 10 µM unless noted
A498 renal = settings: 10 µM unless noted
CCRF-CEM leukemia = settings: 10 µM unless noted
MOLT-4 leukemia = settings: 10 µM unless noted
SR leukemia = settings: 10 µM unless noted
RPMI-8226 leukemia = settings: 10 µM unless noted
OVCAR-8 ovarian = settings: 10 µM unless noted
OVCAR-5 ovarian = settings: 10 µM unless noted
OVCAR-4 ovarian = settings: 10 µM unless noted
SK-OV-3 ovarian = settings: 10 µM unless noted
IGROV1 ovarian = settings: 10 µM unless noted
OVCAR-3 ovarian = settings: 10 µM unless noted
HS 578T breast = settings: 10 µM unless noted
NCI/ADR-RES ovarian = settings: 10 µM unless noted
CAKI-1 renal = settings: 10 µM

Measured: growth

C=C1C(=O)O[C@H]2[C@H]1CC/C(CNC(=O)/C1=C/CC[C@@]3(C)O[C@H]3[C@H]3OC(=O)C(=C)[C@@H]3CC1)=C\CC[C@@]1(C)O[C@@H]21
inactive: SK-MEL-2 melanoma 88.7% | EKVX NSCLC 86.2% | SN12C renal 96.7% | UO-31 renal 95.5% | TK-10 renal 102% | A498 renal 94.6% | CCRF-CEM leukemia 42.6% | MOLT-4 leukemia 93.5% | SR leukemia 92.4% | RPMI-8226 leukemia 78.8% | OVCAR-8 ovarian 92.2% | OVCAR-5 ovarian 111% | OVCAR-4 ovarian 86.9% | SK-OV-3 ovarian 89.8% | IGROV1 ovarian 102% | OVCAR-3 ovarian 85.1% | HS 578T breast 112% | NCI/ADR-RES ovarian 99.7%

COc1cc(NS(C)(=O)=O)ccc1Cc1c2ccccc2nc2ccccc12
active: SN12C renal -6.92% | UO-31 renal -5.05% | CAKI-1 renal -4.78% | A498 renal -8.76% | CCRF-CEM leukemia 3.42% | MOLT-4 leukemia 4.35% | SR leukemia -5.52% | OVCAR-8 ovarian 2.44% | OVCAR-3 ovarian -76.6%
inactive: SK-MEL-2 melanoma 104% | EKVX NSCLC 45.3% | TK-10 renal 23.9% | RPMI-8226 leukemia 22% | OVCAR-4 ovarian 38.8% | SK-OV-3 ovarian 18% | IGROV1 ovarian 36.5% | HS 578T breast 48% | NCI/ADR-RES ovarian 62.3%

CC(CN(C)C)CN1c2ccccc2CCc2ccccc21 (stereo not drawn)
inactive: SK-MEL-2 melanoma 88.8% | EKVX NSCLC 80.6% | SN12C renal 73.7% | UO-31 renal 38.9% | TK-10 renal 87.2% | CAKI-1 renal 70.6% | A498 renal 104% | CCRF-CEM leukemia 87.1% | MOLT-4 leukemia 81.2% | SR leukemia 91.4% | RPMI-8226 leukemia 90.4% | OVCAR-8 ovarian 106% | OVCAR-4 ovarian 78.7% | SK-OV-3 ovarian 95% | IGROV1 ovarian 62% | OVCAR-3 ovarian 111% | HS 578T breast 86.4% | NCI/ADR-RES ovarian 76.4%

O=C(Nc1cccc([N+](=O)[O-])c1)Nc1cccc([N+](=O)[O-])c1
inactive: SK-MEL-2 melanoma 53.9% | EKVX NSCLC 50.4% | SN12C renal 70.3% | UO-31 renal 46.6% | TK-10 renal 39% | A498 renal 33.1% | CCRF-CEM leukemia 15.5% | SR leukemia 38.2% | RPMI-8226 leukemia 12.4% | OVCAR-8 ovarian 63.3% | OVCAR-5 ovarian 89.6% | OVCAR-4 ovarian 39.3% | SK-OV-3 ovarian 87.6% | IGROV1 ovarian 63.6% | OVCAR-3 ovarian 27.6% | HS 578T breast 94.6% | NCI/ADR-RES ovarian 52.1%
active: MOLT-4 leukemia 9.18%

C=C1C(=O)O[C@H]2[C@H]1CC/C(COC(=O)c1ccc3ccccc3c1)=C\CC[C@@]1(C)O[C@@H]21
inactive: A498 renal 64.1% | SK-OV-3 ovarian 82.6%
active: SK-MEL-2 melanoma -70.4% | EKVX NSCLC -75.5% | SN12C renal -54% | UO-31 renal -98.9% | TK-10 renal -95.9% | CCRF-CEM leukemia -22.9% | MOLT-4 leukemia -14.1% | SR leukemia -19.4% | RPMI-8226 leukemia -39.3% | OVCAR-8 ovarian -21.4% | OVCAR-5 ovarian -52.9% | OVCAR-4 ovarian -36.7% | IGROV1 ovarian -75.1% | OVCAR-3 ovarian -93.1% | HS 578T breast 3.13% | NCI/ADR-RES ovarian -37.7%

COc1ccc(/C=C/C(=O)c2ccc(-n3cc(CN4CCN(c5cc6c(cc5F)c(=O)c(C(=O)O)cn6C5CC5)CC4)nn3)cc2)cc1OC
active: CCRF-CEM leukemia 3.05% | SR leukemia -12.4% | RPMI-8226 leukemia -15.8% | IGROV1 ovarian -24.8% | OVCAR-3 ovarian -16.1%
inactive: SK-MEL-2 melanoma 97.4% | EKVX NSCLC 80% | SN12C renal 14.9% | UO-31 renal 43.5% | TK-10 renal 80% | CAKI-1 renal 60% | A498 renal 54.4% | MOLT-4 leukemia 10.5% | OVCAR-8 ovarian 39.7% | OVCAR-5 ovarian 72.3% | OVCAR-4 ovarian 73.7% | SK-OV-3 ovarian 67.5% | HS 578T breast 21.5% | NCI/ADR-RES ovarian 82%

C=C1c2c(Cl)ccc(O)c2C(O)=C2C(=O)[C@]3(O)C(O)=C(C(N)=O)C(=O)[C@@H](N(C)C)[C@@H]3[C@@H](O)[C@H]12
inactive: EKVX NSCLC 36.4% | SN12C renal 10.8% | RPMI-8226 leukemia 13.2% | OVCAR-4 ovarian 23.7% | SK-OV-3 ovarian 11.2% | NCI/ADR-RES ovarian 61.2%
active: SK-MEL-2 melanoma -10.9% | UO-31 renal 4.78% | TK-10 renal 7.64% | CAKI-1 renal 3.62% | A498 renal -10% | MOLT-4 leukemia -11.5% | SR leukemia -8.97% | OVCAR-8 ovarian 9.79% | IGROV1 ovarian -2.89% | OVCAR-3 ovarian -16.2% | HS 578T breast 5.86%

COc1ccc(Cl)cc1NC(=O)c1cc2c([nH]1)-c1nc(NC(=O)C(C)C)sc1CC2
inactive: SK-MEL-2 melanoma 84.6% | EKVX NSCLC 82.1% | SN12C renal 99.2% | UO-31 renal 51.9% | TK-10 renal 85.8% | A498 renal 112% | CCRF-CEM leukemia 93.4% | MOLT-4 leukemia 86% | SR leukemia 77.9% | RPMI-8226 leukemia 93.7% | OVCAR-8 ovarian 107% | OVCAR-5 ovarian 128% | OVCAR-4 ovarian 109% | SK-OV-3 ovarian 78.1% | IGROV1 ovarian 77.1% | OVCAR-3 ovarian 103% | HS 578T breast 93.4% | NCI/ADR-RES ovarian 93.9%

CCOC(=O)NNc1nncc2ccccc12
inactive: SK-MEL-2 melanoma 119% | EKVX NSCLC 78.3% | SN12C renal 97% | UO-31 renal 90.4% | TK-10 renal 106% | CAKI-1 renal 84.1% | A498 renal 96% | CCRF-CEM leukemia 109% | MOLT-4 leukemia 94% | SR leukemia 93.3% | RPMI-8226 leukemia 105% | OVCAR-8 ovarian 98.2% | OVCAR-4 ovarian 116% | SK-OV-3 ovarian 101% | IGROV1 ovarian 106% | OVCAR-3 ovarian 121% | HS 578T breast 98.9% | NCI/ADR-RES ovarian 103%

COc1ccc(/C=C2/C(=O)Nc3cc(Cl)c(-c4csc(N)n4)cc32)cc1
inactive: SK-MEL-2 melanoma 35% | EKVX NSCLC 46.5% | SN12C renal 59.6% | UO-31 renal 55.6% | TK-10 renal 84.4% | A498 renal 25.1% | CCRF-CEM leukemia 31.7% | MOLT-4 leukemia 28.2% | SR leukemia 18.4% | RPMI-8226 leukemia 39.3% | OVCAR-8 ovarian 61.8% | OVCAR-5 ovarian 85% | OVCAR-4 ovarian 70.1% | SK-OV-3 ovarian 48.5% | IGROV1 ovarian 56.1% | OVCAR-3 ovarian 17% | HS 578T breast 45.7% | NCI/ADR-RES ovarian 32.2%

C#C[C@H](O)/C=C/CCCCCCC#C[C@H](O)CC[C@@H](O)C#CCCCCCC/C=C/[C@@H](O)C#C
inactive: SK-MEL-2 melanoma 92.7% | EKVX NSCLC 90.2% | SN12C renal 69.1% | TK-10 renal 106% | A498 renal 102% | RPMI-8226 leukemia 21.3% | OVCAR-8 ovarian 89.1% | OVCAR-5 ovarian 111% | OVCAR-4 ovarian 101% | SK-OV-3 ovarian 105% | OVCAR-3 ovarian 96% | HS 578T breast 95.9% | NCI/ADR-RES ovarian 54.5%
active: UO-31 renal -82.6% | CCRF-CEM leukemia -37.3% | MOLT-4 leukemia 0.882% | SR leukemia -22.8% | IGROV1 ovarian -37.6%

C=C1C(=O)O[C@H]2[C@H]1CC/C(COC(=O)n1ccnc1C)=C\CC[C@@]1(C)O[C@@H]21
inactive: SK-MEL-2 melanoma 86.8% | EKVX NSCLC 98.4% | SN12C renal 103% | UO-31 renal 83.1% | TK-10 renal 94.3% | A498 renal 105% | CCRF-CEM leukemia 70.4% | MOLT-4 leukemia 79.8% | SR leukemia 86.6% | RPMI-8226 leukemia 100% | OVCAR-8 ovarian 91.4% | OVCAR-5 ovarian 101% | OVCAR-4 ovarian 99.3% | SK-OV-3 ovarian 85.4% | IGROV1 ovarian 97.7% | OVCAR-3 ovarian 73.7% | HS 578T breast 98% | NCI/ADR-RES ovarian 96.3%

O=C(Cn1c2ccccc2c2ccncc21)N/N=C\c1ccc2ccccc2c1
active: UO-31 renal -28.3% | RPMI-8226 leukemia -1.73% | OVCAR-4 ovarian -11% | OVCAR-3 ovarian -37.1%
inactive: SK-MEL-2 melanoma 63.8% | EKVX NSCLC 55.8% | SN12C renal 19.9% | TK-10 renal 55.1% | A498 renal 85.1% | CCRF-CEM leukemia 50.4% | MOLT-4 leukemia 41.7% | SR leukemia 33.5% | OVCAR-8 ovarian 14.2% | OVCAR-5 ovarian 75.2% | SK-OV-3 ovarian 36% | IGROV1 ovarian 43.1% | HS 578T breast 38.2% | NCI/ADR-RES ovarian 27.2%

Nc1ccc(S(=O)(=O)Nc2ccnn2-c2ccccc2)cc1
inactive: SK-MEL-2 melanoma 115% | EKVX NSCLC 93.8% | SN12C renal 99.7% | UO-31 renal 82.4% | TK-10 renal 117% | CAKI-1 renal 92.7% | A498 renal 107% | CCRF-CEM leukemia 107% | MOLT-4 leukemia 98.1% | SR leukemia 95.5% | RPMI-8226 leukemia 117% | OVCAR-8 ovarian 93.7% | OVCAR-4 ovarian 109% | SK-OV-3 ovarian 103% | IGROV1 ovarian 107% | OVCAR-3 ovarian 111% | HS 578T breast 103% | NCI/ADR-RES ovarian 103%

COc1ccc(-c2nnc(SCC(=O)Nc3ccc(C(=O)/C=C/c4ccc(Cl)cc4)cc3)o2)cc1OC
inactive: SK-MEL-2 melanoma 72% | EKVX NSCLC 80.2% | SN12C renal 47.8% | UO-31 renal 72.3% | TK-10 renal 52.8% | A498 renal 88.7% | CCRF-CEM leukemia 65.1% | MOLT-4 leukemia 41.1% | SR leukemia 24.2% | RPMI-8226 leukemia 59.4% | OVCAR-8 ovarian 37.4% | OVCAR-5 ovarian 90.5% | SK-OV-3 ovarian 87.4% | IGROV1 ovarian 70.4% | OVCAR-3 ovarian 106% | HS 578T breast 102% | NCI/ADR-RES ovarian 38.4%
active: OVCAR-4 ovarian -17.1%

COc1cc(/C=C/C(=O)c2ccc(Oc3ncnc4ccccc34)cc2)cc(OC)c1OC
inactive: SK-MEL-2 melanoma 94.6% | EKVX NSCLC 87% | SN12C renal 68.3% | UO-31 renal 51.6% | TK-10 renal 100% | A498 renal 104% | CCRF-CEM leukemia 36.6% | MOLT-4 leukemia 62.3% | SR leukemia 38.1% | RPMI-8226 leukemia 24.3% | OVCAR-8 ovarian 74.9% | OVCAR-5 ovarian 88.2% | OVCAR-4 ovarian 73.6% | SK-OV-3 ovarian 83.6% | IGROV1 ovarian 66.5% | OVCAR-3 ovarian 35.6% | HS 578T breast 97.1% | NCI/ADR-RES ovarian 70.3%
